# In PubChem BioAssay:
# A number with no mark means an inactive call. For some assays here: Results with a measured potency or affinity are listed apart. The source made the active and inactive calls. Unless noted, how the calls were made is not given here.
# How the values were obtained:
# [1] = antimalarial activity against Dd2 strain (AID 2302;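 active means growth inhibition above 50% at the single 2 µM test dose, taken to imply half-maximal potency below 2 µM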;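 further: 0% = DMSO untreated growth and 100% = chloroquine plus artemisinin killed control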); conditions: P. falciparum Dd2 in RBCs, LDH growth readout, 72 h; at 2 µM; stronger effect = higher value
# [2] = human hepatoma cell viability loss – ATP luminescence, cytotoxicity control for P. falciparum antimalarial project, primary screen (AID 2303;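 active means inhibition above 50%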;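 further: 0% = DMSO wells and 100% = digitonin-killed cells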); conditions: HepG2 viability, 24-48 h, at 10 µM, stronger effect = higher value
# [3] = target: L-lactate dehydrogenase (Plasmodium falciparum (isolate CDC / Honduras)) (UniProt Q27743); experiment: PfLDH activity inhibition – cell lysate, 3D7 strain, counter-screen for P. falciparum growth inhibition project (AID 2304);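 further: 0% = vehicle and 100% = reference inhibitor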; conditions: P. falciparum 3D7 crude extract, LDH APAD/NBT absorbance; at 2 µM; stronger effect = higher value
# Chain of L-lactate dehydrogenase (Plasmodium falciparum (isolate CDC / Honduras)) (Q27743 whole entry, looked up): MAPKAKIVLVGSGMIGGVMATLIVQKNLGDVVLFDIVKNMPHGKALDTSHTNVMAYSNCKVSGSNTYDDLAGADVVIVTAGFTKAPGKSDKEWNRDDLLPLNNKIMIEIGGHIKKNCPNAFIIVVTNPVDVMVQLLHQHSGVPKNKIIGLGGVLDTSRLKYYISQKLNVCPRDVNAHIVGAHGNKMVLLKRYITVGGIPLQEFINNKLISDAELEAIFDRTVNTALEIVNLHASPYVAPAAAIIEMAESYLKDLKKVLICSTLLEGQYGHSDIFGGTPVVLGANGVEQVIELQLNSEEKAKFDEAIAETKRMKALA
# [4] = inhibition of 3D7 malaria parasite growth – strain 3D7 (AID 2306);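 further: 0% = DMSO wells and 100% = chloroquine plus artemisinin control wells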; conditions: P. falciparum 3D7 erythrocytic growth, LDH absorbance, 72 h; at 2 µM; stronger effect = higher value
# [5] = target: Calcium-dependent protein kinase 1 (Plasmodium falciparum (isolate 3D7)) (UniProt P62344); experiment: PfCDPK1 kinase inhibitors, biochemical, TCAMS library (AID 1159585; cut-off not given, nearly all actives have IC50 up to about 0.98 µM;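 further: inhibitors leave more ATP so luminescence rises with inhibition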); conditions: recombinant PfCDPK1, Kinase-Glo ATP depletion luminescence
# Chain of Calcium-dependent protein kinase 1 (Plasmodium falciparum (isolate 3D7)) (P62344 whole entry, looked up): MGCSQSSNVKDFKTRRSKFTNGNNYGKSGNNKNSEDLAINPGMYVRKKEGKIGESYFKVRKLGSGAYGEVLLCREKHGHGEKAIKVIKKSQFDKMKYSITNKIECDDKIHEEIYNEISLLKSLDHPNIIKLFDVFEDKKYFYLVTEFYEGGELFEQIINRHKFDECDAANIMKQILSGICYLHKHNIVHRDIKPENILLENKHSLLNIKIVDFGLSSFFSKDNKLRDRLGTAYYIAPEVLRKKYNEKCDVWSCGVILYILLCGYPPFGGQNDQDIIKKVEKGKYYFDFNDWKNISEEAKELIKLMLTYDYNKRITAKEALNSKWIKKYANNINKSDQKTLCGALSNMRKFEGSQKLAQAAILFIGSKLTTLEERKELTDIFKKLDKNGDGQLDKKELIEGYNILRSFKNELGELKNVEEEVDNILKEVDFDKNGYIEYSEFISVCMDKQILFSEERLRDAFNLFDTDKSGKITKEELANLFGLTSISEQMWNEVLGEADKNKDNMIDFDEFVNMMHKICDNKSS
# [6] = target: Plasmodium falciparum protein kinase 6 (PK6, PF3D7_1337100) (UniProt Q8IDW1); experiment: PfPK6 kinase inhibitors, biochemical, TCAMS library (AID 1159586); conditions: recombinant PfPK6, Kinase-Glo ATP depletion luminescence
# Chain of Plasmodium falciparum protein kinase 6 (PK6, PF3D7_1337100) (Q8IDW1 1-305): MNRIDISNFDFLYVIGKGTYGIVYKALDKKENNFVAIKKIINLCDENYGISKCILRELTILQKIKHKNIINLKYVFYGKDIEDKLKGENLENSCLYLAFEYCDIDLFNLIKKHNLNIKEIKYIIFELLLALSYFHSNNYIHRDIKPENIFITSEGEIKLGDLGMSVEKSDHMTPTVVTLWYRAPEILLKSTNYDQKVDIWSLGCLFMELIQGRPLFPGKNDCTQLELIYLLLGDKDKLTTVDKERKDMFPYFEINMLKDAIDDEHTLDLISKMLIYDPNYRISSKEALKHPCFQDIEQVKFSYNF
# [7] = target: Protein kinase 7 (PK7), Plasmodium falciparum 3D7 (PF3D7_0213400) (UniProt Q7YTF7); experiment: inhibition of Plasmodium PK7 catalytic activity – biochemical, TCAMS antimalarial set, Kinase-Glo luminescence (AID 1159587); conditions: recombinant PfPK7, Kinase-Glo ATP depletion luminescence
# Chain of Protein kinase 7 (PK7), Plasmodium falciparum 3D7 (PF3D7_0213400) (Q7YTF7 1-343): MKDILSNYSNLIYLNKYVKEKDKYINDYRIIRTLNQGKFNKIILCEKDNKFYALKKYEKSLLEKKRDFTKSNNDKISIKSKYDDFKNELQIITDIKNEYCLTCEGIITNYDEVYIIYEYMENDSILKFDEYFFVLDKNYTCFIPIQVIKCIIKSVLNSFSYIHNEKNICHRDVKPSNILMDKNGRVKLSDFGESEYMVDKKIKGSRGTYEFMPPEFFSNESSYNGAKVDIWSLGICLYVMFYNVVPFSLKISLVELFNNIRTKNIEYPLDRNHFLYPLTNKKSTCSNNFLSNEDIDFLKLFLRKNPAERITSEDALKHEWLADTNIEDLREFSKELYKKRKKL
# [8] = target: Calcium-dependent protein kinase 4 (Plasmodium falciparum (isolate 3D7)) (UniProt Q8IBS5); experiment: PfCDPK4 kinase inhibitors, biochemical, TCAMS library (AID 1159588; cut-off not given, nearly all actives have IC50 up to about 0.91 µM); conditions: recombinant PfCDPK4, Kinase-Glo ATP depletion luminescence
# Chain of Calcium-dependent protein kinase 4 (Plasmodium falciparum (isolate 3D7)) (Q8IBS5 whole entry, looked up): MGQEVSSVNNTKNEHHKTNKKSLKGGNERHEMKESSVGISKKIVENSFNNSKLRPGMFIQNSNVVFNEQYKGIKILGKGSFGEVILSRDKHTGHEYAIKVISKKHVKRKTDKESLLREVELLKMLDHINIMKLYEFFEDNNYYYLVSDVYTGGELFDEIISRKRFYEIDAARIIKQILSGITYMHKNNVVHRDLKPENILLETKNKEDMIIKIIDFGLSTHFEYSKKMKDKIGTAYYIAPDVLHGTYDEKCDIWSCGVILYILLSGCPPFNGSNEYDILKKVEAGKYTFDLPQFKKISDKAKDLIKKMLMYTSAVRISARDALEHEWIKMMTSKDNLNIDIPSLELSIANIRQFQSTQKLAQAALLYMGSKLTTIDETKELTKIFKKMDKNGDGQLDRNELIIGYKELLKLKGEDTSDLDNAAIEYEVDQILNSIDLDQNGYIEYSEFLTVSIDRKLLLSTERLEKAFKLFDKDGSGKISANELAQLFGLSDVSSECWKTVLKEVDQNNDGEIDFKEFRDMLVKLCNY
SMILES,growth inhibition [1],inhibition [2],inhibition [3],growth inhibition [4],outcome [5],outcome [6],outcome [7],outcome [8]
Nc1ccc(-c2csc(Nc3ccncc3)n2)cc1,50% (active),12%,-3%,95% (active),inactive,inactive,inactive,inactive
COc1ccc(CNCc2ccc(F)cc2)cc1-c1ccc(S(=O)(=O)NCCN2CCCC2)s1,65% (active),61% (active),-1%,101% (active),inactive,inactive,inactive,inactive
Oc1ccc(CCNc2nc(NCc3ccc4cc(Cl)ccc4c3)nc(N3CCNCC3)n2)cc1,38%,14%,-3%,92% (active),inactive,inactive,inactive,inactive
COc1cccc(NC(=O)Cn2c(C)c(C#N)c3ccccc32)c1,100% (active),16%,4%,101% (active),inactive,inactive,inactive,inactive
N#Cc1ccc(-c2ccc3nc(N4CCCN(C5CCC5)CC4)ccc3c2)cc1,14%,36%,-2%,96% (active),inactive,inactive,inactive,inactive
CCCOc1ccc(NC(=O)c2cccs2)cc1Cl,86% (active),1%,-4%,88% (active),inactive,inactive,inactive,inactive
COc1ccc(C(=O)N[C@@H](CC(C)C)C(=O)N[C@H](/C=N/NC(=O)c2ccccc2)CCc2ccccc2)cc1OCCN1CCOCC1,86% (active),2%,1%,96% (active),inactive,inactive,inactive,inactive
O=C(CCc1cccnc1)Nc1cccc(-c2ccc(-c3nc4ccc(C(F)(F)F)cc4[nH]3)s2)c1,13%,35%,2%,89% (active),inactive,inactive,inactive,inactive
c1cc(-c2ccc(CNCCCn3ccnc3)cc2)cc(-c2nc3ccccc3[nH]2)c1,100% (active),17%,5%,101% (active),inactive,inactive,inactive,inactive
Nc1c(Cl)cc(C(O)CNCCCCCCCCCc2ccccn2)cc1Cl (stereo not given),83% (active),9%,2%,98% (active),inactive,inactive,inactive,inactive
Cc1ccc(NC(=O)c2ccc3ncccc3c2)cc1OC1CCN(Cc2ccc(F)cc2)C1 (stereo not given),28%,11%,3%,83% (active),inactive,inactive,inactive,inactive
NC1CCN(Cc2ccc(-c3cccc(-c4nc5ccccc5[nH]4)c3)cc2)C1 (stereo not given),-3%,19%,5%,98% (active),inactive,inactive,inactive,inactive
O=C(Nc1ccccc1Oc1ccccc1)NC1CCN(c2ccnc3cc(Cl)ccc23)C1 (stereo not given),74% (active),-1%,0%,99% (active),inactive,inactive,inactive,inactive
COc1ccc2nccc([C@@H](O)CN3CCC(NCCc4c[nH]c5ccccc45)CC3)c2c1,77% (active),0%,-7%,98% (active),inactive,inactive,inactive,inactive
Cc1cc(N(C)C)nc(Nc2ccc(NC(=O)c3ccc(F)cc3)cc2)n1,21%,8%,-3%,100% (active),inactive,inactive,inactive,inactive
O=C(Nc1ccc(OC2CCN(Cc3ccc(F)cc3)C2)cc1)c1ccco1 (stereo not given),69% (active),-3%,-1%,88% (active),inactive,inactive,inactive,inactive
FC(F)(F)c1cc(CNCCCNc2nc3ccncc3[nH]2)ccc1Cl,15%,11%,2%,99% (active),inactive,inactive,inactive,inactive
COc1ccc(Nc2nccc(NCCNC(=O)c3cc4ccccc4s3)n2)cc1,7%,6%,-1%,98% (active),inactive,inactive,inactive,inactive
CCCc1ccc(S(=O)(=O)NC2CCN(C(=O)Nc3ccc(I)cc3)CC2)cc1,-8%,8%,-3%,97% (active),inactive,inactive,inactive,inactive
CCCNCc1ccc(-c2ccc(CN(Cc3ccc4c(c3)OCO4)C(=O)[C@H]3CCCO3)cc2)nc1,39%,18%,-3%,90% (active),inactive,inactive,inactive,inactive

SMILES,growth inhibition [1],inhibition [2],inhibition [3],growth inhibition [4],outcome [5],outcome [6],outcome [7],outcome [8]
COc1ccc2nccc([C@@H](O)CN3CCC(NC(=O)c4cc5c(F)cc(F)cc5[nH]4)CC3)c2c1,98% (active),33%,-1%,101% (active),inactive,inactive,inactive,inactive
COc1ccc(C2CC(c3cccs3)=NN2C(=O)CNc2ccccc2F)cc1OC (stereo not given),45%,11%,2%,87% (active),inactive,inactive,inactive,inactive
O=C(Nc1ccc(NC2=NCCN2)cc1)Nc1ccc(NC2=NCCN2)cc1,72% (active),-6%,-1%,88% (active),inactive,inactive,inactive,inactive
CCN1CCN(C(=O)NC(C(=O)N2CCCC(COc3ccc(Cc4ccccc4)cc3)C2)c2cccs2)C(=O)C1=O (stereo not given),87% (active),12%,-6%,95% (active),inactive,inactive,inactive,inactive
Nc1ccc(-c2ccc(NC(=O)Nc3ccccc3)cc2)cn1,93% (active),-3%,-1%,91% (active),inactive,inactive,inactive,inactive
COc1ccc(N2CCN(CCCCNC(=O)c3ccc(NC(=O)c4ccc(Cl)cc4)cc3)CC2)c(OC)c1,22%,25%,6%,97% (active),inactive,inactive,inactive,inactive
Cc1cnc(NCCc2ccc(F)cc2)nc1NCCC(=O)Nc1ccccc1,17%,3%,6%,89% (active),inactive,inactive,inactive,inactive
O=C(/C=C/c1ccc(Cl)c(Cl)c1)N1CCC(CCN2CCc3[nH]c4ccccc4c3C2)CC1,-1%,22%,-3%,96% (active),inactive,inactive,inactive,inactive
CCCCCCNC(=O)C1Cc2c([nH]c3cc(Cl)ccc23)C2(CCN(CCC)CC2)N1 (stereo not given),18%,8%,0%,92% (active),inactive,inactive,inactive,inactive
CC(=O)N(C)c1cccc(C(=O)Nc2ccc(-c3cccc(-c4nc5c(C)cccc5[nH]4)c3)cc2)c1,68% (active),86% (active),-2%,97% (active),inactive,inactive,inactive,inactive
COc1cccc(CCNCc2ccc(-c3cccc(CNC4CCCC4)c3)cc2)c1,45%,14%,-4%,101% (active),inactive,inactive,inactive,inactive
CCCCc1cc(NC2CCN(C)CC2)nc(Nc2ccccc2)n1,29%,7%,-2%,103% (active),inactive,inactive,inactive,inactive
O=C(Nc1cccc(CN2CCCN(Cc3ccc(O)cc3)CC2)c1)c1cc2ccccc2o1,62% (active),10%,0%,95% (active),inactive,inactive,inactive,inactive
Cc1cc(Nc2ccc(C)c(Cl)c2)n2ncnc2n1,91% (active),6%,-1%,98% (active),inactive,inactive,inactive,inactive
CCc1cc2c3c(N)nc(N)nc3ccc2n1CC,-2%,62% (active),-1%,93% (active),inactive,inactive,inactive,inactive
CCOCc1cnc(C)nc1NCC(=O)c1c(C)[nH]c2cc(C)ccc12,76% (active),8%,4%,89% (active),inactive,inactive,inactive,inactive
Oc1ccc2nc(N3CCNCC3)nc(NCCCc3ccccc3)c2c1,0%,14%,-4%,102% (active),inactive,inactive,inactive,inactive
Cc1cccc2c(/C=C/C(=O)NC3CCC(CCN4CCc5ccc(C#N)cc5CC4)CC3)c[nH]c12 (stereo not given),49%,18%,-1%,91% (active),inactive,inactive,inactive,inactive
CC(C)C[C@H](NC(=O)c1ccc(OCCN2CCOCC2)cc1)C(=O)NC(/C=N/N1CCCC1=O)C(C)C (stereo not given in full),81% (active),3%,-2%,90% (active),inactive,inactive,inactive,inactive
CCC(C)OC(=O)C1=C(C)NC2=C(C(=O)CC(c3ccc(OC)c(OC)c3)C2)C1c1ccc(O)cc1 (stereo not given),97% (active),3%,6%,101% (active),inactive,inactive,inactive,inactive
